Screening data (PubChem BioAssay)
Compounds with a hit are over-represented: about 3.5% of the library has one in this group of screens.
FBW7 act: activators of human E3 ligase FBW7 | 650,000 tested, 0.13% active | normalized activity (activation), % at 26.1 µM | AlphaScreen FBW7–phospho-cyclin E peptide binding, activator screen | Q969H0; in the data active means normalized activity above about 1.9%;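 further: purified mutant Fbw7 with reduced substrate affinity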
Target sequence (Q969H0 whole entry, looked up): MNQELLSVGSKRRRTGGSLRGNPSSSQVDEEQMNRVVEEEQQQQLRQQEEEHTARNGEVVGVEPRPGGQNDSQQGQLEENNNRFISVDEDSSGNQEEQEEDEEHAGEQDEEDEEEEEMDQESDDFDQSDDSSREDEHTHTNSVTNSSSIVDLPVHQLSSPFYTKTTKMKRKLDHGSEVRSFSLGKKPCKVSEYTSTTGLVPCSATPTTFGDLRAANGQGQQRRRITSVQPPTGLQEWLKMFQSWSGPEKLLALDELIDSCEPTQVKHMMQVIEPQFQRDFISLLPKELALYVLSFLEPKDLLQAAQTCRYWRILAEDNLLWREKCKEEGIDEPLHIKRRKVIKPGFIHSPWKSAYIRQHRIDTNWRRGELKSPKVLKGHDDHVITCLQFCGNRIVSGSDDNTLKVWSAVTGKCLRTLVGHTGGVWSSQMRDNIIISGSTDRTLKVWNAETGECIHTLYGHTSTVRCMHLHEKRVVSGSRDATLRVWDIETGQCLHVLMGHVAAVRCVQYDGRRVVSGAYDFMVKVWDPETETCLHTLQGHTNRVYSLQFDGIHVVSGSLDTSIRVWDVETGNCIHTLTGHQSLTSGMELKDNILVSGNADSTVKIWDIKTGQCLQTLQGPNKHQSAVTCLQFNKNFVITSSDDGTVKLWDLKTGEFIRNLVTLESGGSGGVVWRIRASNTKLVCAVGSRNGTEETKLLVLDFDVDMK
TEAD-YAP block: TEAD-YAP interaction inhibition | AID 1259422 | HEK-TIYL cells, TEAD-Gal4/YAP UAS-luciferase luminescence | 640,000 tested, 1.4% active | inhibition, % at 9.12 µM; in the data active means inhibition above about 32%;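 further: 0% = median of test compound wells and 100% = reference inhibitor wells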
MITF primary: blocks human microphthalmia-associated transcription factor; inhibition, % at 2.6 µM; O75030; 650,000 tested, 0.91% active; AlphaScreen MITF homodimerization, bead proximity signal; in the data active means inhibition above about 50%;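 further: 0% = vehicle wells with protein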
GPR151 ag: activates the human receptor GPR151. Q8TDV0. PathHunter beta-arrestin GPR151 cells, luminescence. activation, % at 11.2 µM. 650,000 tested, 1% active; in the data active means activation above about 4.9%;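 further: 0% = median of compound wells and 100% = cells with positive control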
MITF confirm: confirmation of human MITF inhibitors. shares compounds with MITF primary. AlphaScreen MITF homodimerization, biotin/His-MITF beads. inhibition, % at 2.6 µM. 4,700 tested, 16% active. AID 1259372;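 active means inhibition above a cutoff derived from the DMSO control wells, cut at about 28% in these data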;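 further: 0% = MITF dimer wells with DMSO only; inhibitors lower the bead chemiluminescence by keeping MITF from dimerizing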
AlphaScreen DR: AlphaScreen optical interference, dose response counter-screen; shares compounds with MITF primary; AlphaScreen optical interference counterscreen, cell-free; IC50, µM; 480 tested, 6% active; AID 1259373; call rule not given here
AlphaScreen intf2: AlphaScreen optical interference, counter-screen. shares compounds with MITF primary. LysRS AlphaScreen counterscreen, signal interference, triplicate. inhibition, % at 2.6 µM. 4,700 tested, 7.6% active. AID 1259376;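 active means inhibition above a cutoff derived from the DMSO control wells, cut at about 30% in these data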
Active calls of the source: *.

For O=S(=O)(NCC(c1ccc(F)cc1)N1CCOCC1)c1ccc2c(c1)OCCO2 (centres undefined) the results were FBW7 act 0.0, TEAD-YAP block 5.4, MITF primary 55.3*, GPR151 ag -1.0, MITF confirm 5.7 and AlphaScreen intf2 4.2.
Screening O=C(CSc1nc2ccc(Nc3nc(N4CCOCC4)nc(N4CCOCC4)n3)cc2s1)NCC1CCCO1 (centres undefined) returned FBW7 act 0.8, TEAD-YAP block 6.1, MITF primary 1.3 and GPR151 ag -0.7.
Screening COC(=O)c1ccc2c(=O)[nH]c(CSc3nc(C)nc4sc(C)c(C)c34)nc2c1 returned FBW7 act 0.1, TEAD-YAP block -4.2, MITF primary 0.8 and GPR151 ag 0.3.
c1ccc(-c2ccccc2OCCN2CCNCC2)cc1 was read as FBW7 act -0.2, TEAD-YAP block -5.2, MITF primary 66.0*, GPR151 ag -0.4, MITF confirm 20.9 and AlphaScreen intf2 10.5.
Screening O=C(c1ccncc1)N1C2C=CC(C2)C1(C(F)(F)F)C(F)(F)F (centres undefined) returned FBW7 act -0.2, TEAD-YAP block 0.2, MITF primary 68.2*, GPR151 ag 0.1, MITF confirm 59.3*, AlphaScreen DR >6.48 and AlphaScreen intf2 -5.8.
`CCn1c(SCC(=O)N/N=C/c2ccccn2)nnc1-c1ccccc1` gave FBW7 act -0.1, TEAD-YAP block 11.0, MITF primary 6.8 and GPR151 ag -0.2.
For CNC(=O)Nc1ccc2nc(-c3ccco3)c(-c3ccco3)nc2c1 the results were FBW7 act -0.6, TEAD-YAP block 16.2, MITF primary 109.7*, GPR151 ag -0.4, MITF confirm 110.2*, AlphaScreen DR >6.48 and AlphaScreen intf2 15.3.
`O=C(c1cc2c(ccc3ccccc32)oc1=O)N1CCOCC1` gave FBW7 act -0.1, TEAD-YAP block -29.2, MITF primary -5.5 and GPR151 ag 0.3.
Screening CCC(C)(C)NC(=O)CN(C(=O)c1snc(C(N)=O)c1N)c1cccc(F)c1 returned FBW7 act -0.2, TEAD-YAP block 4.4, MITF primary 1.5 and GPR151 ag 0.5.
OC1/C(=C/c2ccc3c(c2)OCO3)Oc2ccccc21 (centres undefined) was read as FBW7 act 0.1, TEAD-YAP block -2.1, MITF primary 53.3*, GPR151 ag 0.8, MITF confirm -5.4 and AlphaScreen intf2 -4.4.
COc1cccc(-c2cnc(NCc3ccc(F)cc3F)n2C)c1 was read as FBW7 act 0.3, TEAD-YAP block -5.0, MITF primary 51.0*, GPR151 ag 2.1, MITF confirm -15.5 and AlphaScreen intf2 -4.4.
Cc1cccn2c(=O)c3cc(C(=O)NCc4ccc(F)cc4)n(C)c3nc12 was read as FBW7 act 0.2, TEAD-YAP block 1.2, MITF primary 10.1 and GPR151 ag 0.6.
`COc1ccc(OC)c(CNc2ncc(-c3ccc(Br)cc3)n2C)c1` gave FBW7 act 0.2, TEAD-YAP block 2.8, MITF primary 34.8 and GPR151 ag -0.4.
Cc1nc2cc(C(F)(F)F)ccc2n1C1CCN(C(=O)C(C)(C)C)CC1 was read as FBW7 act 0.0, TEAD-YAP block 1.0, MITF primary 2.2 and GPR151 ag 1.5.
For O=C(c1ccccc1)N1CCN(Cc2ccccc2)CC1 the results were FBW7 act 0.0, TEAD-YAP block 4.0, MITF primary 13.3 and GPR151 ag 4.2.
Screening O=C(CNCCN1CCCCC1)Nc1ccccc1N1CCOCC1 returned FBW7 act 0.0, TEAD-YAP block -5.3, MITF primary 86.4*, GPR151 ag 1.9, MITF confirm 5.0 and AlphaScreen intf2 11.9.
CN(C)CCCNS(=O)(=O)c1ccc2c(c1)OCCO2 was read as FBW7 act 0.4, TEAD-YAP block -3.6, MITF primary 62.9*, GPR151 ag -1.7, MITF confirm 15.5 and AlphaScreen intf2 15.9.
O=C(c1ccccc1)N1CCC(N2CCCCCC2)CC1 was read as FBW7 act 0.0, TEAD-YAP block 9.9, MITF primary 20.2 and GPR151 ag -0.6.
Screening COc1ccc(CN2CCN(Cc3cc(OC)c(OC)cc3[N+](=O)[O-])CC2)c(OC)c1 returned FBW7 act -0.1, TEAD-YAP block 1.6, MITF primary 80.0*, GPR151 ag 0.1, MITF confirm 9.8 and AlphaScreen intf2 11.6.
For Nc1nonc1C(=O)N/N=C\c1cc([N+](=O)[O-])c(Cl)cc1Cl the results were FBW7 act 0.8, TEAD-YAP block 3.8, MITF primary 67.2*, GPR151 ag -0.3, MITF confirm -4.3 and AlphaScreen intf2 -5.9.
Screening CCOc1cc(CN2CCN(S(C)(=O)=O)CC2)ccc1OC returned FBW7 act 0.2, TEAD-YAP block -14.9, MITF primary 55.0*, GPR151 ag -1.2, MITF confirm -9.3 and AlphaScreen intf2 -2.2.
`COc1ccc(OC)c(CN2CCN(Cc3cc(OC)c(OC)c(OC)c3)CC2)c1` gave FBW7 act -0.1, TEAD-YAP block -10.5, MITF primary 68.3*, GPR151 ag 0.8, MITF confirm 9.0 and AlphaScreen intf2 15.2.
Screening NC(=O)c1ccc(NC(=O)NC2CC(=O)N(c3ccc(F)cc3)C2)cc1 (centres undefined) returned FBW7 act 0.1, TEAD-YAP block 7.0, MITF primary -2.4 and GPR151 ag 1.0.
For CCOC1(OCC)N=C(N)C2(C#N)C(c3cccc(C)c3)C12C#N (centres undefined) the results were FBW7 act 0.1, TEAD-YAP block 17.2, MITF primary 56.3*, GPR151 ag 0.3, MITF confirm -1.9 and AlphaScreen intf2 6.1.
For c1ccc(C2CCC(N3CCN(C4CCCCC4)CC3)CC2)cc1 (centres undefined) the results were FBW7 act -0.1, TEAD-YAP block -10.1, MITF primary 33.8 and GPR151 ag 1.5.
`Cn1c(=O)cc(N2CCCC2)n(Cc2cccc(C(F)(F)F)c2)c1=O` gave FBW7 act 0.0, TEAD-YAP block 5.5, MITF primary 67.9*, GPR151 ag 0.8, MITF confirm 12.1 and AlphaScreen intf2 18.0.
Screening CC(C)n1c(Nc2ccc(N3CCOCC3)cc2)nc2c(Nc3ccc(N4CCOCC4)cc3)ncnc21 returned FBW7 act 0.2, TEAD-YAP block 11.1, MITF primary 13.3 and GPR151 ag -1.3.
OC(CNCCCN1CCOCC1)COC(c1ccc(F)cc1)c1ccc(F)cc1 (centres undefined) was read as FBW7 act -0.2, TEAD-YAP block -1.4, MITF primary 35.6 and GPR151 ag -0.5.
`CC1(C)[C@@H](O)CC[C@]2(C)[C@H]3C(=O)C=C4[C@@H]5C[C@@](C)(C(=O)O)CC[C@]5(C)CC[C@@]4(C)[C@]3(C)CC[C@@H]12` gave FBW7 act 0.0, TEAD-YAP block 9.1, MITF primary -12.2 and GPR151 ag -0.8.
CCC(C)(NC(=O)Cc1c[nH]c2ccccc12)C(=O)NC1CCCC1 (centres undefined) was read as FBW7 act 0.0, TEAD-YAP block 0.3, MITF primary 3.1 and GPR151 ag -0.6.
`COc1ccc2c(c1)CCc1c(C(=O)Nc3cccc(C(C)=O)c3)noc1-2` gave FBW7 act -0.1, TEAD-YAP block -14.6, MITF primary -2.2 and GPR151 ag -0.4.
